Consider 41 compounds from ChEMBL document CHEMBL3988442, “University of Dundee, Small-Polar-MMV Screening Library” (2021).

Among all 66,000 compounds or so, about 960 (1.5%) showed an effect of 50% or more. The sample holds strong results, similar compounds and a random draw of the others, so the mix is not that of the screen.

This test concerns Trypanosoma brucei. The experiment in a line: Trypanosoma brucei 72 hour study. Format: functional, organism-based. Also noted: scale not given: in the data most compounds retested in dose-response had high values.

As to `CC1CN(CCc2ccncc2)CCO1` (stereo unspecified), the “Percent Effect” value (30 µM, 30.03 µM) is on record as -38.53%.

In the case of `Cc1cc(N2CCC(NC(C)Cc3ccsc3)CC2)nc(N)n1` (stereo unspecified), the “Percent Effect” value (30 µM, 30.03 µM) turned out to be 101%.

As for `O=C(O)C(F)(F)F.O=C(O)C(F)(F)F.O=C(O)C(F)(F)F.c1cc(COC[C@]23COC[C@H]2CN(Cc2ccncc2)C3)ccn1`, the “Percent Effect” value (30 µM, 30.03 µM) came out at -36.39%.

In the case of `O=C(O)C(F)(F)F.O=C(O)C(F)(F)F.c1cc(COC[C@]23COC[C@H]2CN(Cc2ccsc2)C3)ccn1`, where the note is “30 µM, 30.03 µM”, the “Percent Effect” value was 16.71%.

`CC(Cc1cccc(F)c1)NCc1cnc(N2CCN(C)CC2)nc1` (stereo unspecified): the “Percent Effect” value (30 µM, 30.03 µM) turned out to be 94.94%.

Turning to `CN(c1ncccc1C#N)C1CCN(CCc2ccncc2)CC1`, the “Percent Effect” value (30 µM, 30.03 µM) is on record as -5.163%.

As for `CN1CCN(S(=O)(=O)c2cccc(F)c2)Cc2cccnc21.O=C(O)C(F)(F)F`, the “Percent Effect” value (30.3 µM, […]) was -5.986%.

Consider `CN(C)CCN1CCN(Cc2cccs2)Cc2cccnc21.O=C(O)C(F)(F)F.O=C(O)C(F)(F)F.O=C(O)C(F)(F)F`, for which, for the setting “30.3 µM, […]”, the “Percent Effect” value amounted to -59.56%.

For the compound `Cc1noc(C)c1CN1C[C@@H]2COC[C@H](C(=O)N3CCCO3)[C@@H]2C1`, under “30.3 µM, […]”, the “Percent Effect” value is given as -103.2%.

Turning to `OCC1N(Cc2ccco2)[C@H]2CC[C@]1(O)CC2` (stereo partly specified), the “Percent Effect” value (30.3 µM, […]) is given as -9.73%.

Take `O=C1CSC(c2ccc3c(c2)OCO3)c2cnn(C3CCCCC3)c2N1` (stereo unspecified): the “Percent Effect” value (30 µM, 30.03 µM) came to 6.351%.

Regarding `Cc1noc(C)c1CN1C[C@@H]2COC[C@@H](C(=O)N3CCCO3)[C@@H]2C1`, the “Percent Effect” value (30.3 µM, […]) came out at 79.91%.

For `Fc1cccc(CN2CCC3(CCN3c3ncccn3)C2)c1.O=C(O)C(F)(F)F` (stereo unspecified), for the setting “30.3 µM, […]”, the “Percent Effect” value was -29.27%.

Turning to `COc1cc(C2SCC(=O)Nc3ccsc32)cc(OC)c1O` (stereo unspecified), where the note is “30 µM, 30.03 µM”, the “Percent Effect” value is 23.79%.

In the case of `Cc1cccc(-c2ncc(CNC(C)Cc3ccncc3)cn2)c1` (stereo unspecified), the “Percent Effect” value (30.3 µM, […]) is -157.2%.

As to `O=C1CSC(c2cccs2)c2cnn(C3CCCC3)c2N1` (stereo unspecified), under “30 µM, 30.03 µM”, the “Percent Effect” value is 106.7%.

Turning to `CCC1CNCc2cc3c(OC)ccc(OC)c3nc2O1` (stereo unspecified), the “Percent Effect” value (30.3 µM, […]) stood at 8.287%.

For the compound `O=C(O)C(F)(F)F.O=C(O)C(F)(F)F.O=C([C@H]1C[C@H]2OCC[C@H]2N(Cc2cccnc2)C1)N1CCCCO1`, the “Percent Effect” value (30.3 µM, […]) was -300.7%.

`COc1cc(C2SCC(=O)Nc3[nH]ncc32)c(OC)c2c1OCO2` (stereo unspecified): for the setting “30.3 µM, […]”, the “Percent Effect” value is reported as 5.203%.

For the compound `CNC(=O)c1ccc2c(c1)C1(CCN(C(C)C)CC1)C(=O)N2.O=C(O)C(F)(F)F`, the “Percent Effect” value (30.3 µM, […]) was -29.31%.

Turning to `O=C(Nc1cccnc1)[C@H]1CN(Cc2nccs2)C[C@H]2OCC[C@@H]12.O=C(O)C(F)(F)F.O=C(O)C(F)(F)F.O=C(O)C(F)(F)F`, the “Percent Effect” value (30 µM, 30.03 µM) is 6.623%.

Consider `CC(C)n1ccc2ccc(C(=O)NC3CN4CCC3CC4)cc21` (stereo unspecified), for which, under “30 µM, 30.03 µM”, the “Percent Effect” value was -12.75%.

As for `c1cnc(N2CCCC3(CCN(Cc4cccs4)C3)C2)nc1` (stereo unspecified), the “Percent Effect” value (30.3 µM, […]) is recorded as -58.76%.

`Cc1cccc(-c2ncc(CNC(C)Cc3ncccc3C)cn2)c1` (stereo unspecified): the “Percent Effect” value (30.3 µM, […]) is -134.7%.

With `O=C(Cc1ccccc1)N1CCC2(CCN2Cc2ccc(F)cc2)C1.O=C(O)C(F)(F)F` (stereo unspecified), where the note is “30.3 µM, […]”, the “Percent Effect” value was 10.12%.

With `Cn1ncc2c(NC3CN4CCC3CC4)nc(-c3ccncc3)nc21` (stereo unspecified), under “30.3 µM, […]”, the “Percent Effect” value was determined as 99.69%.

Take `COc1cc(C2SCC(=O)Nc3[nH]ncc32)cc2c1OCO2` (stereo unspecified): the “Percent Effect” value (30.3 µM, […]) was found to be 86.32%.

Regarding `CCO[C@@H]1CC[C@H]2[C@H]1OCCN2CC1CCC1.O=C(O)C(F)(F)F`, the “Percent Effect” value (30 µM, 30.03 µM) was -19.35%.

On to `COCCN1CCN(c2ccc(C)nn2)Cc2ccc(C)nc21.O=C(O)C(F)(F)F.O=C(O)C(F)(F)F`, for which the “Percent Effect” value (30.3 µM, […]) is 6.262%.

Turning to `CN1CC[C@H]2OCC[C@@]2(C(=O)NCCc2ccccn2)C1.O=C(O)C(F)(F)F.O=C(O)C(F)(F)F`, the “Percent Effect” value (30.3 µM, […]) was -17.73%.

Take `CC(C)CN1CCC2(C1)CN(c1ncccn1)C2.O=C(O)C(F)(F)F`: for the setting “30 µM, 30.03 µM”, the “Percent Effect” value is -1.682%.

Regarding `Cl.Cl.NCC1[C@H]2CN(CCc3ccccc3)C[C@@H]12` (stereo partly specified), the “Percent Effect” value (30.3 µM, […]) is listed as 0.5802%.

In the case of `CCOC(=O)[C@@H]1[C@@H](c2ccccc2)CN2CCNC[C@H]12`, the “Percent Effect” value (30.3 µM, […]) is -24.8%.

Take `O=C(C[C@@H]1COC[C@H]2CN(Cc3cccnc3)C[C@@H]12)NCC1CC1.O=C(O)C(F)(F)F.O=C(O)C(F)(F)F`: the “Percent Effect” value (30.3 µM, […]) was -16.86%.

With `Cc1cc(N2CCC(NC(C)Cc3ccsc3)CC2)nc(C)n1` (stereo unspecified), the “Percent Effect” value (30 µM, 30.03 µM) came to 18.53%.

As for `O=C(C1CCOCC1)N1C[C@H]2CNC[C@H]2C1`, the “Percent Effect” value (30.3 µM, […]) is listed as 14.48%.

Consider `O=C(NC[C@]12COC[C@H]1CN(Cc1cccnc1)C2)c1ccsc1.O=C(O)C(F)(F)F.O=C(O)C(F)(F)F`, for which the “Percent Effect” value (30 µM, 30.03 µM) is given as 39.91%.

On to `Cc1ccc2c(c1)C(NC1CC1)CC21CCNCC1.Cl` (stereo unspecified), for which the “Percent Effect” value (30.3 µM, […]) was 51.53%.

In the case of `O=C(O)C(F)(F)F.O=C(O)C(F)(F)F.c1cnc(N2CC[C@@H]3CN(Cc4ccncc4)CCO[C@@H]3C2)nc1`, the “Percent Effect” value (30.3 µM, […]) is -15.11%.

With `O=C(NCc1ccccn1)[C@]12COC[C@H]1CN(Cc1ccsc1)C2.O=C(O)C(F)(F)F.O=C(O)C(F)(F)F`, under “30.3 µM, […]”, the “Percent Effect” value is reported as -46.8%.

`CCc1ccc(CN2CC[C@@H]3NC(=O)CC[C@@H]32)o1.O=C(O)C(F)(F)F`: where the note is “30.3 µM, […]”, the “Percent Effect” value was -13.17%.
